Screens deposited in PubChem BioAssay by National Center for Advancing Translational Sciences (NCATS).
Sampled rows, rich in hits. Any-hit rate of the full collection: about 8.2%.
KB-V1 MDR tox = kills drug-selected multidrug resistant KB-V1 cells | KB-V1 MDR cells viability, CellTiter-Glo, 72 h | Potency, µM (top dose mostly 46.1 µM), actives largely listed as cytotoxic | hit rate 3.4% among 400,000; further: on the % scale 0 is the no-effect control and ±100 the full control effect; nearly all actives have a fitted effect of over 60% in size
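KB-V1 cells (P-gp-expressing MDR subline of KB-3-1) in phenol-red-free DMEM with 10% FBS were exposed to library compounds over a concentration series for 72 h at 37 degrees C. Viability read by CellTiter-Glo luminescence; concentration-effect curves fitted after normalization.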
KB-3-1 cytotox = kills parental KB-3-1 adenocarcinoma cells. KB-3-1 viability, CellTiter-Glo ATP luminescence, 72 h. hit rate 1.4% among 400,000. Potency, µM (doses to about 46.1 µM), hits mostly cytotoxic. AID 1347075; further: on the % scale 0 is the no-effect control and ±100 the full control effect; nearly all actives have a fitted effect of over 60% in size
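KB-3-1 parental drug-naive adenocarcinoma cells in DMEM/10% FBS, incubated 72 h at 37 C with pin-transferred compounds across a concentration series. Viability by CellTiter-Glo luminescence; concentration-response curves fitted after normalization.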
ELG1 repair inh = ELG1-dependent DNA repair inhibition | HEK293T ELG1-luciferase reporter, luminescence, 16 h; DNA damage induced by 5-fluorouridine | Potency, µM (highest dose often 46.1 µM), for the others: top-dose activity change, negative = inhibition, most hits filed as inhibitors | hit rate 2.3% among 330,000; further: on the % scale 0 is the no-effect control and ±100 the full control effect; nearly all actives have a fitted effect of over 55% in size
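Luminescence from the luciferase reporter, measured 30 min after ONE-Glo reagent at room temperature, was the read-out. Beforehand, 2,000 cells per well were exposed for 16 hr at 37 °C to 5-fluorouridine together with compound or vehicle.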
MCF10A rerep = DNA re-replication induction in MCF 10a cells | hit rate 2.9% among 350,000 | Potency, µM (highest dose often 46.1 µM), for inactives: at the highest dose activity, positive = re-replication, usual class: activators | MCF 10A DNA re-replication, Hoechst nuclear intensity, 48 h | AID 624296; further: % of control where 0% means no effect; nearly all actives have a fitted effect of over 50% in size
SW480 rerep = induces DNA re-replication in SW480 colon adenocarcinoma cells; AID 624297; Potency, µM (highest dose often 46.1 µM), for inactives: top-dose re-replication activation, hits mostly activators; SW480 DNA re-replication, Hoechst DNA content imaging, 48 h; hit rate 1.8% among 340,000; further: % of control where 0% means no effect; nearly all actives have a fitted effect of over 55% in size
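Per well, 250 cells were exposed to pinned compound for 48 hr. Nuclear DNA was visualised with Hoechst (40 min, 37 C) and total object intensity recorded by fluorescence scanning.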
An asterisk follows results filed as active. The call rests on the fitted dose curve; in most records, active means well fitted curve in the direction sought with a large enough effect; inconclusive means small, poorly fitted or top-dose-only effect, or another doubt; inactive means no such curve, though single readings can be large; an effect the other way counts as inactive or inconclusive. Potency means the concentration at half of the fitted maximal effect.

`Cc1ccc(C(=O)OCN2C(=O)c3ccccc3C2=O)cc1S(=O)(=O)N1CCOCC1` gave KB-V1 MDR tox inactive, KB-3-1 cytotox inactive, ELG1 repair inh inconclusive, MCF10A rerep 1% and SW480 rerep 6%.
`CC(Sc1nnc(-c2ccccc2F)o1)C(=O)Nc1ccc(N2CCOCC2)cc1` (centres undefined) gave KB-V1 MDR tox inactive, KB-3-1 cytotox inactive, ELG1 repair inh inconclusive, MCF10A rerep 3% and SW480 rerep 4%.
COC(=O)c1ccc(/C=N/Nc2nc(-c3ccc(C)cc3)cs2)cc1 was read as KB-V1 MDR tox inactive, KB-3-1 cytotox inactive, ELG1 repair inh inconclusive, MCF10A rerep inconclusive and SW480 rerep 2%.
`CCCCNC(=O)CCCn1c(=O)c2ccccc2n(Cc2ccc(Cl)cc2)c1=O` gave KB-V1 MDR tox inactive and KB-3-1 cytotox inactive.
Cc1c(Cl)cccc1NC(=S)N1CCCCCC1 was read as KB-V1 MDR tox inactive, KB-3-1 cytotox inactive, ELG1 repair inh 14%, MCF10A rerep 10% and SW480 rerep -3%.
Screening COc1ccccc1-n1cnnc1SCC(=O)c1cc(C)n(Cc2cccs2)c1C returned KB-V1 MDR tox 16µM*, KB-3-1 cytotox inactive, ELG1 repair inh 10%, MCF10A rerep 9% and SW480 rerep -5%.
For NS(=O)(=O)c1ccc(NCc2ccccc2OCc2ccc(F)cc2)cc1 the results were KB-V1 MDR tox inconclusive, KB-3-1 cytotox inactive, ELG1 repair inh inconclusive, MCF10A rerep 11% and SW480 rerep 5%.
For COc1ccc(C2Nc3ccccc3C(=O)N2Cc2ccco2)cc1COc1c(C)cccc1C (centres undefined) the results were KB-V1 MDR tox inactive and KB-3-1 cytotox 16µM*.
`COc1cc(-c2nc3cnccn3c2Nc2c(C)cccc2C)ccc1O` gave KB-V1 MDR tox inactive, KB-3-1 cytotox inactive, ELG1 repair inh 1%, MCF10A rerep 16µM* and SW480 rerep 23µM*.
Screening COc1ccccc1-n1cnc2cc(NS(=O)(=O)c3ccc(Br)cc3)ccc21 returned KB-V1 MDR tox 12µM*, KB-3-1 cytotox inactive, ELG1 repair inh inconclusive, MCF10A rerep inconclusive and SW480 rerep 14%.
For CC(=N/O)/C(C)=N\NC(=O)c1ccccn1 the results were KB-V1 MDR tox inactive, KB-3-1 cytotox inactive, ELG1 repair inh inconclusive, MCF10A rerep 1% and SW480 rerep -4%.
Screening COc1cc(C2C(C#N)=C(N)N(c3ccc(F)cc3)C3=C2S(=O)(=O)CC3)ccc1O (centres undefined) returned KB-V1 MDR tox inactive, KB-3-1 cytotox inactive, ELG1 repair inh -3%, MCF10A rerep inconclusive and SW480 rerep inconclusive.
Cc1c(Cl)cccc1NC(=O)Nc1nnc(N(C)C2CCCCC2)s1 was read as KB-V1 MDR tox inactive and KB-3-1 cytotox inactive.
CCOc1ccc2c(c1)-c1c(ssc1=S)C(C)(C)N2C(=O)c1ccco1 was read as KB-V1 MDR tox inconclusive, KB-3-1 cytotox inconclusive, ELG1 repair inh inconclusive, MCF10A rerep 4.1µM* and SW480 rerep 16µM*.
`Cc1c(Cc2ccccc2)c(=O)oc2c(CN(C)C)c(O)c(Cl)cc12` gave KB-V1 MDR tox 9.2µM*, KB-3-1 cytotox inconclusive, ELG1 repair inh 2%, MCF10A rerep 18µM* and SW480 rerep -6%.
Screening O=C(O)c1ccccc1C=NNc1ccc([N+](=O)[O-])cn1 returned KB-V1 MDR tox inactive, KB-3-1 cytotox inactive, MCF10A rerep -23% and SW480 rerep -3%.
For Nc1nc(Nc2ccccc2)nc2ccccc12 the results were KB-V1 MDR tox inconclusive, KB-3-1 cytotox inconclusive, ELG1 repair inh inconclusive, MCF10A rerep 0% and SW480 rerep -8%.
`CCCCN(CCCC)c1nc(OC)nc(-n2nnc(C(C)=O)c2C)n1` gave KB-V1 MDR tox inactive, KB-3-1 cytotox inactive, ELG1 repair inh inconclusive, MCF10A rerep inconclusive and SW480 rerep -3%.
CC(C)CNC(=O)C(=O)NCC1CCCN1S(=O)(=O)c1cccs1 (centres undefined) was read as KB-V1 MDR tox inactive, KB-3-1 cytotox inactive, ELG1 repair inh -2%, MCF10A rerep 2% and SW480 rerep -2%.
CC(C)(C)OC(=O)N1CCC[C@H]1C(=O)O was read as KB-V1 MDR tox inactive, KB-3-1 cytotox inactive, ELG1 repair inh inconclusive, MCF10A rerep 24% and SW480 rerep -21%.
`CC(=O)n1cc(N(C(=O)CCl)c2ccc([N+](=O)[O-])cc2)c2ccccc21` gave KB-V1 MDR tox inconclusive, KB-3-1 cytotox inconclusive, ELG1 repair inh 23µM*, MCF10A rerep inconclusive and SW480 rerep 16µM*.
`COc1ccc2[nH]c(=O)c(CN(Cc3ccco3)C(=O)c3ccccc3)cc2c1` gave KB-V1 MDR tox inactive, KB-3-1 cytotox inconclusive, ELG1 repair inh -2%, MCF10A rerep inconclusive and SW480 rerep inconclusive.
For Cc1ccc(C(=O)NC(=S)Nc2cccc(NC(=O)c3ccccc3Cl)c2)cc1[N+](=O)[O-] the results were KB-V1 MDR tox inactive, KB-3-1 cytotox inactive, ELG1 repair inh 18µM*, MCF10A rerep -5% and SW480 rerep -8%.
CCC(Sc1nc2ccccc2s1)C(=O)Nc1nnc(C)s1 (centres undefined) was read as KB-V1 MDR tox 16µM*, KB-3-1 cytotox inactive, ELG1 repair inh 3%, MCF10A rerep inconclusive and SW480 rerep -1%.
Screening COC(CNC(=O)c1cn(C)c2ccc(S(=O)(=O)N(C)C3CCCCC3)cc2c1=O)OC returned KB-V1 MDR tox inactive, KB-3-1 cytotox inactive, ELG1 repair inh 5.2µM*, MCF10A rerep inconclusive and SW480 rerep -30%.
COC(=O)[C@H]1[C@H]2C[C@@H]3c4[nH]c5ccccc5c4CCN3C[C@H]2C[C@@H](OC(=O)c2cc(OC)c(OC)c(OC)c2)[C@@H]1OC was read as MCF10A rerep -19% and SW480 rerep inconclusive.
For COc1ccc(NS(=O)(=O)c2ccccc2)cc1NS(=O)(=O)c1ccccc1 the results were KB-V1 MDR tox inactive and KB-3-1 cytotox inactive.
For O=C(Nc1ccc(Cl)cc1)C(NS(=O)(=O)c1cccs1)c1ccccc1 (centres undefined) the results were KB-V1 MDR tox inactive and KB-3-1 cytotox inactive.
`CCOC(=O)/C(=C\C=C1/Sc2ccccc2N1CC)C(C)=O` gave KB-V1 MDR tox 5.2µM*, KB-3-1 cytotox inactive, ELG1 repair inh inconclusive, MCF10A rerep 8% and SW480 rerep 0%.
For Cc1ccc2[nH]c3c(N4CCN(Cc5ccccc5)CC4)ncnc3c2c1 the results were KB-V1 MDR tox 12µM*, KB-3-1 cytotox inconclusive, ELG1 repair inh inconclusive, MCF10A rerep inconclusive and SW480 rerep inconclusive.
Screening CCC(=O)Nc1sc(Cc2ccc3c(c2)OCO3)c(C)c1C(N)=O returned KB-V1 MDR tox inactive, KB-3-1 cytotox inactive, ELG1 repair inh inconclusive, MCF10A rerep inconclusive and SW480 rerep inconclusive.
